In the library only some 4.6% were active in any assay of this set; here they are far more common.
NR3A LBD binder: binders of NR3A ligand-binding domain, primary screen, biophysical, differential scanning fluorimetry, uHTS. Glutamate receptor ionotropic, NMDA 3A (GRIN3A) ligand-binding domain. NR3A LBD differential scanning fluorimetry, Tm shift; 0% = protein alone, 100% = glycine-bound protein. Tm shift relative to glycine control, % at 25 µM. hit rate 2.5% among 340,000;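 active = melting temperature shift of at least 10% of the positive control shift, at one fixed dose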
ADAM17 inh: ADAM17 inhibitors, primary screen, biochemical, QFRET; inhibition, % at 6.95 µM; hit rate 0.83% among 370,000; AID 720648, 2013; recombinant ADAM17, EDANS/DABCYL FRET peptide cleavage; Disintegrin and metalloproteinase domain-containing protein 17 (Homo sapiens), P78536;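 active = inhibition above the mean of compounds lying between control limits plus 3 SD, set per campaign, cut at about 8.5% in these data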
Target sequence (P78536 215-824 limits assumed): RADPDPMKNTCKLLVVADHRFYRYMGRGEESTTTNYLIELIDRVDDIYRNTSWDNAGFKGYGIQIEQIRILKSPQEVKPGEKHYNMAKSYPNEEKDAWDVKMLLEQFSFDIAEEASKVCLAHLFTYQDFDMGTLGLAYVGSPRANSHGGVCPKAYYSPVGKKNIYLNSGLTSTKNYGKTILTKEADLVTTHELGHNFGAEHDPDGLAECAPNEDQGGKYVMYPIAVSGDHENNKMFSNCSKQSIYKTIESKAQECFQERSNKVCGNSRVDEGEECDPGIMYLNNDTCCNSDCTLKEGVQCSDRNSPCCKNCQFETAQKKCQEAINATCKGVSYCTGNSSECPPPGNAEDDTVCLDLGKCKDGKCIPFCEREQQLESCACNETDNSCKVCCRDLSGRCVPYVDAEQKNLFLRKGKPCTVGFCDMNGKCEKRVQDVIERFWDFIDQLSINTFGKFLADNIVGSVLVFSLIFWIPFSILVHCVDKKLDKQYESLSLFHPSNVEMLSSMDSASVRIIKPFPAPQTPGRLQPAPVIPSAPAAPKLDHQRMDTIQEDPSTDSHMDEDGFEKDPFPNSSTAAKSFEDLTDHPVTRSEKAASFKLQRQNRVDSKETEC
proKLK7 act: proKLK7 zymogen activators, primary screen, biochemical, fluorescence intensity; Kallikrein-7 (Homo sapiens), P49862; purified proKLK7, EDANS-DABCYL substrate fluorescence; 100% is mature enzyme control, 0% vehicle; activation, % at 7 µM; hit rate 0.9% among 370,000;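 active = activation above the mean of all tested compounds plus 3 SD, computed per campaign excluding outliers beyond control limits, cut at about 13% in these data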
FAS-TE inh: FAS thioesterase domain inhibitors, primary screen, biochemical, fluorescence intensity, uHTS | AID 602261, 2012 | Fatty acid synthase (Homo sapiens), P49327 | recombinant FAS-TE, OMFH fluorogenic substrate, fluorescence endpoint | hit rate 0.67% among 360,000 | inhibition, % at 15 µM;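 active = compounds whose normalised, plate-corrected inhibition of enzyme fluorescence in the single-dose primary screen is 50% or more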
ADAM10 inh: human ADAM10 inhibitors, primary screen, biochemical, QFRET, HTS. Disintegrin and metalloproteinase domain-containing protein 10 (Homo sapiens), O14672. recombinant ADAM10, EDANS/DABCYL FRET peptide cleavage, 3 h. inhibition, % at 7 µM. hit rate 0.62% among 370,000;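 active = inhibition above a per-campaign cutoff equal to the mean of compounds falling between control-based bounds plus 3 SD, cut at about 20% in these data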
ADAM10 confirm: human ADAM10 inhibitors, confirmation, biochemical, QFRET, triplicate; ADAM10 QFRET peptide cleavage, EDANS fluorescence; shares compounds with ADAM10 inh; inhibition, % at 6.95 µM; hit rate 1% among 2,100;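 active = inhibition above about 20% chosen separately for each screening run, limit read from the data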
ADAM17 ctr: ADAM17 inhibitors, counter-screen for ADAM10 exosite inhibitor project, biochemical, QFRET, high throughput | inhibition, % at 6.95 µM | AID 743214, 2013 | shares compounds with ADAM10 inh | hit rate 0.5% among 2,100 | ADAM17 QFRET peptide cleavage, EDANS fluorescence;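 active = mean triplicate inhibition above the solvent-only control wells' mean plus 3 SD, cut at about 12% in these data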
ADAM10 ctr: ADAM10 inhibitors, counter-screen for ADAM17 exosite inhibitor project, biochemical, FRET, human ADAM10. shares compounds with ADAM17 inh. recombinant ADAM10, EDANS/DABCYL FRET peptide cleavage, 3 h. inhibition, % at 6.95 µM. hit rate 47% among 2,900;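 active = mean inhibition over the triplicate runs exceeds the activity threshold set in the earlier primary screen, cut at about 20% in these data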
ADAM17 confirm: ADAM17 inhibitors, hit retest, confirmation, biochemical, QFRET peptide cleavage. shares compounds with ADAM17 inh. recombinant ADAM17, EDANS/DABCYL QFRET peptide cleavage. inhibition, % at 6.95 µM. hit rate 65% among 2,900. AID 743257, 2014;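 active = mean inhibition across replicates above the hit cutoff set in the primary screen, cut at about 8.5% in these data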
Of the large screens only hits and unclear results are named; the others gave an inactive call (follow-up assays come after a bar, where shown).

O=C(Nc1ccc(F)cc1)Nc1ccc2c(c1)CCC2	none
Cc1ccc(S(=O)(=O)N(C)C)cc1NC(=S)NNC(=O)C1CC1	ADAM10 inh 20 | ADAM10 confirm inactive | ADAM17 ctr inactive
N#C[C@@H]1N[C@H](CO)[C@@H]1c1ccccc1	none (no result: NR3A LBD binder, FAS-TE inh)
O=C(Nc1ccc(F)cc1F)C1CCCN1S(=O)(=O)c1cccnc1 (stereo not given)	none (no result: NR3A LBD binder, FAS-TE inh)
CC(C)C[C@H]1CNC(=S)N1C[C@H]1CCCN1C[C@H](Cc1ccc(O)cc1)N1C[C@H](Cc2ccccc2)N(CCc2ccccc2)C1=S	none (no result: NR3A LBD binder)
CCOc1cc(/C=C/c2ccc3cccc([N+](=O)[O-])c3n2)ccc1O	NR3A LBD binder 25, ADAM10 inh 22 | ADAM10 confirm inactive | ADAM17 ctr inactive
CSc1nnc2c3ccccc3n(Cc3ccccc3)c2n1	none
CCOc1cc(N2CCCC2)ccc1[N+](=O)[O-]	ADAM17 inh 9.3, ADAM10 inh 20 | ADAM10 confirm inactive | ADAM17 ctr inactive | ADAM10 ctr inactive | ADAM17 confirm inactive
CC(C)(C)N1C(=O)[C@H]2[C@@H](c3ccc(Br)cc3)N3C(=O)N(c4ccccc4)C(=O)[C@@]3(C)[C@H]2C1=O	none
CCNc1nc(NC(C)C)nc(SCCOC(=O)c2ccccc2)n1	none
COC(=O)c1c(NC(NC(=O)C(C)C)C(Cl)(Cl)Cl)sc2c1CCCC2 (stereo not given)	ADAM17 inh 10, ADAM10 inh 22 | ADAM10 confirm inactive | ADAM17 ctr inactive | ADAM10 ctr 26 | ADAM17 confirm 16
O=C(Nc1ccc(C(F)(F)F)cc1)C1CCCCN1S(=O)(=O)c1ccccc1 (stereo not given)	ADAM17 inh 10, ADAM10 inh 28 | ADAM10 confirm inactive | ADAM17 ctr inactive | ADAM10 ctr inactive | ADAM17 confirm inactive
C=C(C)COc1ccc(-c2n[nH]c(C)c2-c2ccc(OC)cc2)c(O)c1	NR3A LBD binder 12, ADAM17 inh 13, ADAM10 inh 31 | ADAM10 confirm inactive | ADAM17 ctr inactive | ADAM10 ctr 34 | ADAM17 confirm 17
COc1ccc(-c2n[nH]c(C)c2-c2cnn(-c3ccccc3)c2)c(O)c1	ADAM17 inh 15, ADAM10 inh 30 | ADAM10 confirm inactive | ADAM17 ctr inactive | ADAM10 ctr 23 | ADAM17 confirm 14
CC(C)C[C@H](NC(=O)c1nc[nH]c1C(=O)NCCCCCNC(=O)OC(C)(C)C)C(=O)OC(C)(C)C	ADAM17 inh 9.8, ADAM10 inh 23 | ADAM10 confirm inactive | ADAM17 ctr inactive | ADAM10 ctr 35 | ADAM17 confirm 15
CC(=O)c1cccc(NC(=O)Nc2ccccc2)c1	none
COc1ccc(OC)c(CN2C(=O)CN(S(C)(=O)=O)CC2(C)c2nnnn2C2CCCC2)c1 (stereo not given)	none (no result: NR3A LBD binder, FAS-TE inh)
Cc1ccc(-c2n[nH]c(=S)n2/N=C/C=C\c2ccccc2[N+](=O)[O-])cc1	ADAM10 inh 29 | ADAM10 confirm inactive | ADAM17 ctr inactive
O=C(NCC(F)(F)F)c1cc2c(c(-c3cccc(-c4ccccc4F)c3)n1)[C@@H](CCO)N(C(=O)CC1CC1)C2	ADAM17 inh 10, ADAM10 inh 20 (no result: NR3A LBD binder) | ADAM10 confirm inactive | ADAM17 ctr inactive | ADAM10 ctr inactive | ADAM17 confirm 11
O=C(CN1C(=O)NC(Cc2c[nH]c3ccccc23)C1=O)Nc1cccc(S(=O)(=O)N2CCCCCC2)c1 (stereo not given)	NR3A LBD binder 16, ADAM17 inh 11, ADAM10 inh 21 | ADAM10 confirm inactive | ADAM17 ctr inactive | ADAM10 ctr 28 | ADAM17 confirm 17
O=C(NCCc1ccccc1)OCc1cn(Cc2cccc(F)c2F)nn1	none (no result: NR3A LBD binder, FAS-TE inh)
CC(C)C(C#CC1CC1)N(Cc1ccc2c(c1)OCO2)C(N)=NC(=O)/C=C/c1ccccc1 (stereo not given)	none (no result: NR3A LBD binder, FAS-TE inh)
CCOC(=O)COc1ccc2c(c1)c(C(C)=O)c(C)n2-c1ccc(OC)cc1	ADAM10 inh 21 | ADAM10 confirm inactive | ADAM17 ctr inactive
Cc1ccc(Oc2cc(NC(=O)CCCn3nc([N+](=O)[O-])cc3C)cc([N+](=O)[O-])c2)cc1	NR3A LBD binder 10, ADAM17 inh 13, ADAM10 inh 23 | ADAM10 confirm inactive | ADAM17 ctr inactive | ADAM10 ctr 32 | ADAM17 confirm 18
CCSc1ccc([C@@H]2[C@H]3C(=O)N(C)C(=O)[C@H]3[C@]3(C(=O)OC)CCCCN23)cc1	ADAM17 inh 18, ADAM10 inh 22 | ADAM10 confirm inactive | ADAM17 ctr inactive | ADAM10 ctr inactive | ADAM17 confirm inactive
Cc1ccc(-c2cc(-c3ccc(C)cc3O)[nH]n2)cc1	ADAM17 inh 12.0, ADAM10 inh 33.3 | ADAM10 confirm inactive | ADAM17 ctr inactive | ADAM10 ctr 25.1 | ADAM17 confirm 14.1
O=C(Nc1cc(C(F)(F)F)ccc1F)C1CCCCC1	none (no result: ADAM17 inh, proKLK7 act, ADAM10 inh)
CCOC(=O)[C@]12CCCC=C1N(CCCOC)C(=O)[C@@H]2CC(=O)N1CCCC1	none (no result: NR3A LBD binder, FAS-TE inh)
O=C(NC1CCCCN(Cc2ccc(Cl)cc2)C1=O)c1ccc(-c2ccccc2)cc1 (stereo not given)	none (no result: NR3A LBD binder, FAS-TE inh)

Screens as filed in PubChem BioAssay.
